Rows were chosen to be rich in hits. Some 14% of all compounds tested hit in one or more screens of this group.
Shiga toxin inh: blocks Shiga toxin action in Vero cells; Vero cells, Shiga toxin protein synthesis inhibition reporter; inhibition, % at 38.7 µM; 290,000 tested, 9.2% active; in the data active = inhibition mostly above about 28%, no sharp cut-off; inactive = mostly below about 43%
CHX counter: counter-screen for Shiga toxin inhibitors: cycloheximide protein synthesis inhibition. max response, %. cell reporter, cycloheximide protein synthesis inhibition counterscreen. AID 2314. 300,000 tested, 12% active; in the data active = max response mostly above about 13%, no sharp cut-off; inactive = mostly below about 14%; also: read at 38.3 µM for the half of the compounds with a filed dose
FBPA Giardia inh: Giardia lamblia aldolase inhibition; purified Giardia FBPA; Potency, µM (series often up to 59.6 µM), usual class: inhibitors; 290,000 tested, 0.71% active; A8B2U2; also: nearly all actives have a fitted effect of over 55% in size
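40 nM FBPA preincubated 10 min at RT with compound (up to 57.5 uM final), then substrate plus GAPDH/TPI/NAD/arsenate coupling and diaphorase/resazurin added. Fluorescence read after 20 min at RT, 525/598 nm.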
LmPK inh: inhibitors of Leishmania mexicana pyruvate kinase | Q27686 | purified LmPK, Kinase-Glo ATP luminescence, 1 h | Potency, µM (series often up to 57.5 µM), actives largely listed as inhibitors | 290,000 tested, 0.37% active | AID 1721
Target sequence (Q27686 whole entry, looked up): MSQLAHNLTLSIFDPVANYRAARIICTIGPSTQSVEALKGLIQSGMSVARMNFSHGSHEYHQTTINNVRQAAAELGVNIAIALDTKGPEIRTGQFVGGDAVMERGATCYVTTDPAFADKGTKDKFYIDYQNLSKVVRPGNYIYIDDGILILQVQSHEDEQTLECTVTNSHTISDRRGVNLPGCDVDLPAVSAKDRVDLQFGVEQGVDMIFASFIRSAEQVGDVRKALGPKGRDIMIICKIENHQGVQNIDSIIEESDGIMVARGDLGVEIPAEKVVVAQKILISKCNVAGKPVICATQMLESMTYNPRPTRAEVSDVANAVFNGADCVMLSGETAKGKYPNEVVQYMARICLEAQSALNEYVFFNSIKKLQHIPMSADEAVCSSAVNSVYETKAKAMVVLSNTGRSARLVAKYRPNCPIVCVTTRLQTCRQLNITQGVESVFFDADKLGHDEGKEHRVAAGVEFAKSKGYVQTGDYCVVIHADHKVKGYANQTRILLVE
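qHTS format; LmPK 0.1 nM; substrates PEP 0.5 mM and ADP 0.1 mM. One-hour room-temperature incubation, then coupled luciferase luminescence; 0.5 nM enzyme wells mark activation.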
NS1 function inh: blocks influenza NS1 protein function. Potency, µM (doses to about 46.1 µM). 270,000 tested, 0.4% active; calls by dose curve; also: actives are rising curves; nearly all actives have a fitted effect of over 50% in size
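A cell-based growth assay was used: compounds that relieve NS1-induced slow growth of budding yeast raise OD600. Assay medium was yeast nitrogen base with ammonium sulphate and -URA supplement, pH 6.0, with 2% galactose.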
Hits are given with their value; - = inactive; ? = inconclusive; . = no result shown; + = active, no number; ! = a repeat was not active; [ ] = another dose, or the depositor's remark. Unless noted, calls follow the shape of the dose curve; as a rule, active = well fitted curve in the direction sought with a large enough effect; inconclusive = small, poorly fitted or top-dose-only effect, or another doubt; inactive = no such curve, though single readings can be large; an effect the other way counts as inactive or inconclusive.

SMILES	Shiga toxin inh	CHX counter	FBPA Giardia inh	LmPK inh	NS1 function inh
CCC(=O)OCC(=O)[C@@]1(OC(=O)CC)[C@@H](C)C[C@@H]2[C@H]3CCC4=CC(=O)C=C[C@]4(C)[C@@]3(F)[C@@H](O)C[C@@]21C	-	-	-	.	.
O=C(NCCCCCCNC(=O)ON=C1CCCCC1)ON=C1CCCCC1	27!	27!	-	.	.
Cc1oc2cc3oc(=O)c(CCC(=O)NCCN4CCOCC4)c(C)c3cc2c1C	31	29	-	-	-
CC12C=C(/C=C/c3ccc(Br)cc3)C(C)(C1)[C@H](c1ccc(Br)cc1)CC2=O (stereo not given in full)	.	.	-	.	.
O=C(Nc1ccc2oc(-c3ccncc3)nc2c1)c1cccs1	-	-	-	-	-
O=C1C(=O)N(CCCO)C(c2ccc(Br)cc2)/C1=C(\O)c1ccc(Br)cc1 (stereo not given)	-	-	-	-	-
CC(=O)COc1c(-c2ccco2)oc2ccccc2c1=O	-	-	-	-	-
NS(=O)(=O)c1ccc2nc(NC(=O)c3ccncc3)sc2c1	-	-	-	-	.
O=C(Nc1ccc(F)c(Cl)c1)c1cc(-c2ccco2)on1	62	-	-	-	-
O=C(NCc1cccnc1)Nc1ccc(Br)cc1	-	30	-	-	-
C/C(N)=C(/C#N)C(=O)CSc1ccc2c(c1)OCCO2	97.9	47.8	-	-	-
CC(C)(C)OC(=O)N1CCNc2ccccc2C1	+	12	-	-	-
Cc1ccc(N/N=C/c2cccnc2)cc1	84.0	53.4	-	-	-
Cc1ccc2c(C)c(C(=O)N3CCN(Cc4ccccn4)CC3)oc2c1C	-	17	.	-	-
Cc1cc2cc(CNC(=S)Nc3ccc(OC(F)F)cc3)ccc2[nH]1	-	-	-	-	?
Cc1cccc(C)c1NC(=O)C1C2C=CC(C2)C1C(=O)O (stereo not given)	-	-	-	-	-
COC(=O)c1c(C)[nH]c(C(=O)NCc2ccco2)c1C	-	-	-	-	.
CC1(c2ccc(OC(F)F)cc2)NC(=O)N(CC(=O)Nc2ccc(Cl)cc2F)C1=O (stereo not given)	-	13	-	-	-
O=[N+]([O-])c1ccc(S(=O)(=O)Nc2ccc(S(=O)(=O)N3CCCC3)cc2)cc1	-	-	.	-	-
c1ccc(CCc2nc(-c3ccccc3)no2)cc1	129	35	.	-	-
COc1cc(-c2ccc3c(=O)c4ccccc4n(C)c3c2)cc(OC)c1OC	-	11	-	-	-
Cc1ccc(/C=C/S(=O)(=O)NCC(=O)OCC(=O)NCc2ccccc2)cc1	-	-	-	-	-
O=C(NCCCN1CCOCC1)c1ccccc1N1C(=O)[C@@H]2Cc3c([nH]c4ccccc34)C(c3cccc(Cl)c3)N2C1=O (stereo not given in full)	-	-	-	-	-
COc1ccc(/C=C(\C#N)C(=O)NCc2ccccc2)cc1	86.9	34.0	-	-	-
Cc1cc(Oc2ccc(Cl)cc2)nc(-c2ccccn2)n1	-	-	-	-	-
SMILES	Shiga toxin inh	CHX counter	FBPA Giardia inh	LmPK inh	NS1 function inh
O=C(Nc1ccc(O)c(-c2nc3ccccc3s2)c1)c1cccs1	-	-	-	-	-
O=C(C=C1SCCS1)/C=C/c1ccco1	71	37	-	?	-
Cc1c(C(=O)O)c(O)cc2c1C(=O)c1c(O)c([C@H]3O[C@H](CO)[C@@H](O)[C@H](O)[C@H]3O)c(O)c(O)c1C2=O	-	-	18µM	.	.
COc1ccc(/C=N/Nc2nc3ccccc3[nH]2)cc1OC	73	32	-	-	-
CC(=O)Nc1ccc(N2Cc3ccccc3C2)cc1	-	-	-	-	?
O=C(COC(=O)c1ccc(-c2ccc([N+](=O)[O-])cc2)o1)NC(=O)NC1CCCCC1	-	-	-	-	-
CCOc1ccc(NC(=O)CCc2ccc(C)o2)cc1	-	-	.	-	-
COc1ccc(-c2cc3c(=O)n(CC(=O)NCCCN4CCN(Cc5ccccc5)CC4)ncn3n2)cc1	-	28	.	-	-
COc1ccc(N=C2SC(CC(=O)Nc3ccc(F)cc3)C(=O)N2Cc2ccco2)cc1 (stereo not given)	-	-	-	-	-
Cc1cc(C)c(NC(=S)N2CCN(c3ccc([N+](=O)[O-])cn3)CC2)cc1C	-	-	-	-	-
Cc1ccccc1C(=O)O/N=C1\CCS(=O)(=O)c2sccc21	83	39	-	-	-
O=C(Nc1ccc(S(=O)(=O)Nc2ncccn2)cc1)c1ccc(F)c(S(=O)(=O)N2CCOCC2)c1	-	-	-	-	-
COc1ccc(-c2ccc3nnc(SCC(N)=O)n3n2)cc1	-	-	-	-	.
COc1cc2c(cc1OC)C1O[C@](CCCCN3C(=O)c4ccccc4C3=O)(C2)Oc2c1c(=O)oc1ccc(F)cc21	-	-	?	-[11.5 µM]	-
Cc1cc(NC(=O)c2cc(-c3ccco3)on2)no1	-	-	-	-	-
COc1cc(CNCCO)ccc1OCC(=O)Nc1ccc(Br)cc1	-	24.4	-	-	-
Cc1ccc(NC(=O)CNCc2ccc(Cl)cc2Cl)cc1S(=O)(=O)N(C)C	-	-	?	-	-
c1ccc(C(c2ccccc2)N2CCC3(CCNCC3)CC2)cc1	.	.	-	.	.
COC(=O)c1ccccc1C(=O)N1CCCC(CNC(=O)c2ccc(F)cc2)C1 (stereo not given)	-	12	-	-	-
COc1ccc(-c2csc(Nc3ccccc3)[n+]2CC(O)c2ccc([N+](=O)[O-])cc2)cc1 (stereo not given)	-	18	-	-	-
NCCC[C@@H](CC(=O)N[C@@H]1CCCC[C@H]1C(=O)N[C@H](CC(=O)N[C@@H](CCC(=O)O)CC(=O)O)Cc1c[nH]c2ccccc12)NC(=O)C[C@H](CO)NC(=O)[C@@H]1CNCC[C@H]1N	.	.	-	.	.
CCNc1nc(SCC(=O)OC)nc(N2CCOCC2)n1	-	-	-	-	-
Clc1ccc(Cc2nnc(-c3ccccc3Br)o2)cc1	38.8	21.8	-	-	-
Fc1cccc(-c2cc3nc4c(c(N5CCC6(CC5)OCCO6)n3n2)CCCC4)c1	107.8	28.3	-	-	-
C=CCn1c(C)csc1=Nc1ccccc1C	-	30	-	-	-
SMILES	Shiga toxin inh	CHX counter	FBPA Giardia inh	LmPK inh	NS1 function inh
COc1ccc(-c2nc(-c3ccc(Br)o3)no2)cc1	63.9	28.5	-	-	-
Cc1ccc(C(=O)C(NC(=O)c2ccco2)N2CCOCC2)cc1 (stereo not given)	53.1	39.5	-	-	-
Cc1nc(N)sc1-c1csc(Nc2cccc(O)c2)n1	-	14	?	-	-
Fc1ccc(NC(=S)NCc2ccc3c(c2)OCO3)cc1	-	-	-	-	.
C=CCNC(=O)C1CC(=O)N(c2ccc(OCc3ccc(F)cc3)cc2)C1 (stereo not given)	72.0	47.5	-	-	-
CC(C)(C)N=C1NN=C(c2cc3ccccc3o2)CS1	86	30	-	-	-
CC(=O)N/C(=C\c1ccc(C)o1)C(=O)NCc1ccccc1	-	-	-	-	-
CN(C)CCCN(Cc1cc2cc3c(cc2[nH]c1=O)OCO3)C(=S)Nc1ccccc1	30.5	-	-	-	-
COc1cc2c(cc1OC)CN(C(=O)COc1ccccc1C#N)CC2	-	22	-	-	-
Cn1nc(C(=O)OCC(=O)c2ccc[nH]2)c2ccccc2c1=O	-	-	-	-	-
CC(C(=O)Nc1ccc(F)c(F)c1F)N(C)Cc1cccs1 (stereo not given)	-	-	.	-	-
COC(=O)c1cccc(-n2c(=O)n(Cc3ccccc3)c(=O)c3[nH]cnc32)c1C	-	-	-	-	-
COc1ccccc1C(=O)C1CCCN(C(=O)CCC(=O)c2ccccc2)C1 (stereo not given)	-	12	-	-	-
C[C@@H](N)/C(N)=N/O	.	.	.	.	-
O=C(/C=C/c1ccco1)NC(=S)Nc1ccc(N2CCCC2)cc1	-	-	-	-	-
CCOc1ccc2nc(N3CCC(C(=O)NCCCN4CCOCC4)CC3)sc2c1	56	37	-	-	-
CCOc1ccc2nc(SCC(=O)Nc3ccc4c(c3)OCCO4)[nH]c2c1	-	-	-	-	-
N#CC(Sc1ccccn1)c1ccc(Cl)cc1 (stereo not given)	-	-	?	-	-
CC(=O)Nc1c2sscc-2n(C)c1=O	36	47	-	.	.

Screens from PubChem BioAssay.
